The panel holds about 83,000 compounds, 20% with a hit somewhere; the sample as a whole holds those more often.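 Values shown are percent growth following 48 h exposure of cells in 96-well plates to a single concentration of compound; below 10 was considered active.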 Values without a mark were called inactive. Active and inactive are the calls of the source.
Each compound was assayed on SK-MEL-28 melanoma (assay: NCI-60 one-dose screen, 48 h (100 = growth as untreated, 0 = no growth, -100 = all killed)). Details: 10 µM unless noted.
Description: Growth inhibition of the SK-MEL-28 human tumor cell line is measured as a screen for anti-cancer activity. Cells are grown in 96 well plates and exposed to the test compound for 48 hours. Compounds are tested at a single concentration, which is 10^-5 M for most compounds. The reported endpoint is percent growth (GI% or GIPRCNT), where numbers from 0 - 100% represent growth inhibition, and numbers from -100% - 0 represent cell death. For example, a value of 40 represents 60% growth inhibition. A value of 0 means no net growth occurred over the course of the experiment. A value of -40 indicates 40% of cells at the beginning of the experiment died by the end of the experiment. A value of -100 means all cells are dead at the end of the experiment.
NCI-60 Human Tumor Cell Lines Screen was performed using the standard one-dose NCI protocol, which is described in more detail at https://dtp.cancer.gov/discovery_development/nci-60/default.htm.
Compounds with GIPRCNT values below 10 were considered active. Activity score was based on GIPRCNT using the following formula: […]
Score is 0 for GIPRCNT values of 100 or above, 50 for GIPRCNT values of 0, and 100 for GIPRCNT values of -100.
Compound `CSc1nc(-c2ccc(O)cc2O)c2c(=O)[nH]c(Nc3ccc(S(=O)(=O)Nc4nc(C)cc(C)n4)cc3)nc2n1` has a growth of 97.8%. In the case of `O=C(Nc1cccc(-n2cc(-c3ccncc3)c(-c3cc(O)cc(Cl)c3)n2)c1)Nc1ccc(Cl)c(Cl)c1`, the growth is reported as -50.9% (active). In the case of `[N-]=[N+]=NCc1cccc(/C(O)=C/C(=O)C(=O)O)c1`, the growth is reported as 82.1%. For `NS(=O)(=O)c1ccc(-n2ncc3c(NC4CCCCC4)ncnc32)cc1`, the growth was 98%. With `COc1cccc(CCN2C(=O)CCC3=C2CCC3=O)c1` the growth was 111%. In the case of `CCOC(=O)/C=C1/SC(=Nc2ccc(C#N)cc2)N(Cc2ccco2)C1=O`, the growth is reported as 38.5%. `O=C(Nc1nc(-c2ccc(Cl)cc2)cs1)c1cc(-c2ccc(Br)cc2)nc2ccc(Cl)cc12` was tested, and the growth was 52.9%. For `N#Cc1c(NC(=O)c2ccco2)[n+]([O-])c2ccccc2[n+]1[O-]`, the growth was 104%. In the case of `CN1CCN(c2nc3scc(-c4ccccc4)c3c(=O)[nH]2)CC1`, the growth is reported as 104%. In the case of `Clc1ccc2c(c1)C(Br)c1cc(Cl)cc(Cl)c1-2` (stereo not given), the growth is reported as 112%. `O=C1/C(=C/c2ccc(F)cc2)Cc2ccccc21` was tested, and the growth was 105%. `COc1ccc(-c2cc(-c3cccnc3)nc3sc(C(=O)Nc4ccccc4)c(N)c23)cc1OC` was tested, and the growth was 73.3%. In the case of `CC(=O)OC1Oc2cc(C)c(C)cc2-c2oc(=O)c(-c3ccccc3)cc21` (stereo not given), the growth is reported as 49%. Work on `CCCCCCCCCCCCCCCCNC(=O)Nc1ccc2ccccc2c1` yielded a growth of 108%. Work on `CCCCCCCCN(CCO)CCCCCCCC` yielded a growth of 101%. `N#Cc1c(-c2ccccc2)cc(-c2ccccc2)n(CC(=O)O)c1=O` was tested, and the growth was 60.6%. For `CCCCCc1c(C)[nH]c(/C=C2\N=C(c3ccc[nH]3)C=C2OCc2ccccc2)c1C`, the growth was -89.8% [100 µM] (active). Work on `COc1ccc(C2=NN(C=O)C(c3cccc(Nc4ccnc5cc(Cl)ccc45)c3)C2)cc1` (stereo not given) yielded a growth of 50.6%. `Cc1ccc(N/N=C(/C(=O)c2ccc(Cl)cc2)c2nc(C)cc(=O)[nH]2)cc1` gave a growth of 118%. `COc1ccc(C(=O)COc2ccc(/C=C3\Oc4ccc5ccccc5c4C3=O)cc2)cc1` was tested, and the growth was 105%. With `CCc1nn2c(-c3ccc(Cl)cc3C)c(-c3cc(OC)c(OC)c(OC)c3)nc2s1` the growth was 80.8%. `C[C@H](C(=O)N[C@@H](Cc1ccc(-c2ccccc2)cc1)C(=O)NC1CC(C)(C)N(C)C(C)(C)C1)c1ccc(-c2ccccc2)c(F)c1` was tested, and the growth was -73% (active). In the case of `NS(=O)(=O)c1ccc(-n2ncc3c(SCc4ccccc4)ncnc32)cc1`, the growth is reported as 107%. In the case of `CCNCCCn1c2c(c3ccc(F)cc3c1=O)C(=O)c1cc(OC)cnc1-2`, the growth is reported as 8.91% (active). `CCN(CC)c1ccc(/C=C/C(=O)c2cccc(NS(C)(=O)=O)c2)cc1` showed a growth of 72.5%. `O=C(Nc1ccc(Cl)cc1)Nc1nc2ccc(OC(F)(F)F)cc2o1` was tested, and the growth was 108%. In the case of `COc1ccc(C2=NN(C(C)=O)C(c3cccc(Nc4ccnc5cc(Cl)ccc45)c3)C2)cc1` (stereo not given), the growth is reported as 73%. For `Cc1n(Cc2ccc3ccccc3c2)c2ccccc2[n+]1Cc1ccc2ccccc2c1`, the growth was -58% (active). In the case of `CN(C)CCCN=c1cc2c(=O)n(CCCN(C)C)c(=O)c3c(NCCCN(C)C)cc4c(O)n(CCCN(C)C)c(=O)c1c4c3-2`, the growth is reported as -48.6% (active). `CC1C(C)N(C(=O)CCl)c2ccccc2N1C(=O)CCl` (stereo not given) was tested, and the growth was -45.9% (active). In the case of `COc1ccc(CNC(=O)c2c(C)n([O-])c3cc(F)c(F)cc3[n+]2=O)cc1`, the growth is reported as 93.7%. `C[C@@H]1CN(c2nc3c(cc2F)c(=O)c(C(=O)O)cn3C(C)(C)C)C[C@H](C)N1` gave a growth of 122%. In the case of `COc1ccc2nc(N/N=C(\C)c3ccccn3)cc(C)c2c1`, the growth is reported as 20%. With `CCCCc1n(Cc2ccc3ccccc3c2)cc[n+]1Cc1ccc2ccccc2c1` the growth was -55% (active). With `COc1ccc(Oc2ccccc2NC(=O)CNC(=O)c2cccc3ccccc23)cc1` the growth was 60.6% [5 µM]. `CN(C)c1ccc(-c2nc3ncc(Br)cc3o2)cc1` was tested, and the growth was 120%. With `O=C1NCCc2c1noc2-c1ccccc1` the growth was 111%. With `Nc1ccc(N=Nc2ccccc2)cc1[N+](=O)[O-]` the growth was 119%. Work on `COc1ccc([N+](=O)[O-])c(S(=O)(=O)c2ccc(Cl)cc2)n1` yielded a growth of 82%. `COc1ccc(-c2nc3sc4c(c3c(=O)[nH]2)CCCCCC4)cc1` gave a growth of 62.1%.
